Screening data (PubChem BioAssay)
SARS PLP yeast: SARS-CoV PLP inhibition in yeast; actives 0.19% (n = 330,000); S. cerevisiae expressing SARS-CoV PLpro, growth rescue; Potency, µM (doses to about 32.9 µM), actives largely listed as activators; also: nearly all actives have a fitted effect of over 55% in size
Shiga inhibitor: Shiga toxin inhibition; Vero cells, Shiga toxin protein synthesis inhibition reporter; inhibition, % at 38.7 µM; actives 9.2% (n = 290,000); in the data active = inhibition mostly above about 28%, no sharp cut-off; inactive = mostly below about 43%
CHX counter: affects cycloheximide protein synthesis inhibition readout, counter-screen; actives 12% (n = 300,000); max response, %; AID 2314; cell reporter, cycloheximide protein synthesis inhibition counterscreen; in the data active = max response mostly above about 13%, no sharp cut-off; inactive = mostly below about 14%; also: read at 38.3 µM for the half of the compounds with a filed dose
NS1 inh: inhibitors of influenza NS1 protein function. actives 0.4% (n = 270,000). Potency, µM (top dose mostly 46.1 µM). AID 2326; also: actives are rising curves; nearly all actives have a fitted effect of over 50% in size
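In this qHTS, NS1 from influenza A is expressed in budding yeast, where it slows growth. Cells are switched from glucose to 2% galactose medium (pH 6.0, -URA), treated with compound, and growth recovery is read at OD600.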
Pf growth 96h: P. falciparum growth inhibition at 96 hours; P. falciparum luciferase reporter growth, 96 h; Potency, µM (doses to about 28.7 µM), hits mostly inhibitors; actives 6.9% (n = 320,000); AID 504834; active = well fitted inhibition curve with a large enough effect; inconclusive = small, poorly fitted or top-dose-only effect, or another doubt; inactive = no such curve, though single readings can be large or run the other way
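P. falciparum expressing integrated firefly luciferase, in erythrocytes at 2% hematocrit, 0.05% parasitemia, incubated with compounds 96 h at 37 C, 5% CO2. Growth inhibition read as loss of luminescence; two-generation exposure targets delayed-death apicoplast inhibitors.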
Pf growth 48h: P. falciparum growth inhibition at 48 hours (one generation); P. falciparum luciferase growth in erythrocytes, 48 h; Potency, µM (top dose mostly 28.7 µM), usual class: inhibitors; actives 5.9% (n = 310,000); AID 504832; active = well fitted inhibition curve with a large enough effect; inconclusive = small, poorly fitted or top-dose-only effect, or another doubt; inactive = no such curve, though single readings can be large or run the other way
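Luciferase-expressing P. falciparum in infected erythrocytes (2% hematocrit, 0.1% parasitemia final) in RPMI 1640/0.5% Albumax were exposed to compound for 48 hours at 37 C, 5% CO2; growth read as luminescence.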
Each line names hits and unclear results; the compound was inactive in the other large screens. A selection: hits, their analogues and other compounds. The true share with any hit is near 21%. Unless noted, calls follow the shape of the full dose curve.

CC(=O)Oc1ccc2c(=O)c(-c3ccccc3)coc2c1	Shiga inhibitor 80, CHX counter 38 (no result: NS1 inh)
CCN1CCN(c2ncnc3c2cnn3-c2ccccc2)CC1	none (no result: Pf growth 48h)
CCOC(=O)Cc1nnc(Nc2cc(C)ccc2C)c2ccccc12	none
COc1cccc(/C=N\NC(=O)c2ccc(C)nc2)c1	Shiga inhibitor 46, CHX counter 29, Pf growth 96h inconclusive
O=C(Nc1ccccc1C(F)(F)F)N1CCCC(O)C1 (centres undefined)	Pf growth 96h inconclusive
CC(C)=C[C@H]1[C@@H](C(=O)OCc2cc3c(cc2Cl)OCO3)C1(C)C	none (no result: SARS PLP yeast, Shiga inhibitor, CHX counter, Pf growth 96h, Pf growth 48h)
O=C(Nc1ccc(-c2nc3ccccc3o2)c(O)c1)c1cc(-n2cnnc2)ccc1Cl	NS1 inh inconclusive, Pf growth 48h 9.3µM
COCc1cc(/C=N\NC(=O)COc2ccccc2)ccc1OC	none
O=C(CCCn1cncn1)N1CCCC(N2CCN(c3ccccc3F)CC2)C1 (centres undefined)	SARS PLP yeast inconclusive
CC(=O)N(CCN(C)C)c1nc2cc3c(cc2s1)OCCO3	Shiga inhibitor 66, CHX counter 31
N#Cc1c(F)cccc1N1CCN(Cc2ccc3c(c2)OCO3)CC1	Pf growth 48h inconclusive
COC(=O)CCC/C=C1/SCC(NC(=O)c2ccccc2)C1=O (centres undefined)	NS1 inh inconclusive, Pf growth 96h 9.28µM (no result: Pf growth 48h)
CCN=c1scc(-c2ccccc2)n1/N=C/c1ccccn1	Shiga inhibitor 78.0, CHX counter 41.2
CNc1cc([N+](=O)[O-])ccc1OCc1ccccc1	Shiga inhibitor 89.5, CHX counter 27.2
S=C(N/N=C/c1ccc(Br)cc1)N1CCCCC1	Shiga inhibitor 64, CHX counter 40, Pf growth 48h inconclusive
CCc1noc(C)c1C(=O)N1CCCC(CCC(=O)NCc2ccc(F)c(F)c2)C1 (centres undefined)	Pf growth 96h inconclusive, Pf growth 48h inconclusive
CSCC[C@H](NC(=O)[C@H](CO)NC(=O)[C@H](Cc1ccc(O)cc1)NC(=O)[C@@H](N)CO)C(=O)N[C@@H](CCC(=O)O)C(=O)N[C@@H](Cc1cnc[nH]1)C(=O)N[C@@H](Cc1ccccc1)C(=O)N[C@@H](CCCNC(=N)N)C(=O)N[C@@H](Cc1c[nH]c2ccccc12)C(=O)NCC(=O)N[C@@H](CCCCN)C(=O)N1CCC[C@H]1C(=O)N[C@H](C(=O)NCC(=O)N[C@@H](CCCCN)C(=O)N[C@@H](CCCCN)C(=O)N[C@@H](CCCNC(=N)N)C(=O)N[C@@H](CCCNC(=N)N)C(=O)N1CCC[C@H]1C(=O)N[C@H](C(=O)N[C@@H](CCCCN)C(=O)N[C@H](C(=O)N[C@@H](Cc1ccc(O)cc1)C(=O)N1CCC[C@H]1C(=O)O)C(C)C)C(C)C)C(C)C	none (no result: SARS PLP yeast, NS1 inh, Pf growth 96h, Pf growth 48h)
O=P(O)(O)c1ccccc1 (tested in a mixture with another compound)	none (no result: SARS PLP yeast, Shiga inhibitor, CHX counter, Pf growth 96h, Pf growth 48h)
O=C(O)c1ccc(S(=O)(=O)N2CCCC2)cc1	Pf growth 96h inconclusive
COc1ccccc1CCNC(=O)C(=O)NCC1CCCN1S(=O)(=O)c1ccccc1 (centres undefined)	Pf growth 96h 15µM, Pf growth 48h inconclusive (no result: Shiga inhibitor, CHX counter, NS1 inh)
COc1ccc(CC(=O)Nc2ccc(OC)nc2)cc1	none (no result: NS1 inh)
O=C(Nc1ccc(F)c(Cl)c1)c1nsc(Cl)c1Cl	Shiga inhibitor 82, CHX counter 47
Cc1ccnc(NC(=O)c2cccc(NC(=O)Cc3ccccc3)c2)c1	CHX counter 15, Pf growth 96h inconclusive
Cc1ccc(O)c(C(=O)c2cnc3c(c2)CN(C)C(=O)N3)c1	Pf growth 48h inconclusive (no result: Pf growth 96h)
CCCCN(C(=O)C1CSC2(C)CCC(=O)N12)c1c(N)n(Cc2ccccc2)c(=O)[nH]c1=O (centres undefined)	Pf growth 96h inconclusive (no result: Shiga inhibitor, CHX counter, NS1 inh)
CCN(CC)S(=O)(=O)c1ccc(C(=O)NCc2ccc3[nH]c4c(c3c2)CCCC4)cc1	NS1 inh inconclusive, Pf growth 96h 11.7µM, Pf growth 48h inconclusive
S=C(NN=C(C1CC1)C1CC1)Nc1ccccc1	Shiga inhibitor 43, CHX counter 34
Oc1ccc(/C=N/Nc2ccc(C(F)(F)F)cn2)c(O)c1	Shiga inhibitor 56.1, CHX counter 51.8, Pf growth 48h inconclusive
Cc1ccc(NC(=O)CSc2nc3nn(-c4ccccc4)c(=O)c-3c3n2CCCCC3)cc1F	none (no result: Shiga inhibitor, CHX counter, NS1 inh, Pf growth 96h, Pf growth 48h)
Cc1ccc(NC(=S)NC2CCN(Cc3ccccc3)CC2)cc1	Pf growth 96h inconclusive, Pf growth 48h inconclusive
C1=C2C[N+]3(CCCC3)CC2Cc2ccc3ccccc3c21 (centres undefined)	Pf growth 96h 0.74µM (no result: Pf growth 48h)
Cc1cccc(NC(=O)c2ccc(Cl)c(S(=O)(=O)N3CCCC3)c2)n1	Shiga inhibitor 59, CHX counter 54, Pf growth 96h 7.4µM, Pf growth 48h inconclusive
Brc1ccc(N=C(c2ccccc2)c2ccncc2)cc1	none
O=C(Nc1nc2ccccc2[nH]1)c1ccccc1F	Pf growth 96h 10µM, Pf growth 48h inconclusive
Cc1cccc(NC(=O)CC2NCCNC2=O)c1 (centres undefined)	CHX counter 24 (no result: Pf growth 48h)
Cc1c(C(=O)O)sc2nc3n(c(=O)c12)CCC3	none (no result: NS1 inh)
Cc1ccc(SCCN2CCC(C(C)(C)C)CCC2=O)cc1 (centres undefined)	Shiga inhibitor 42, CHX counter 25
